Data: PubChem BioAssay AID2314 (National Center for Advancing Translational Sciences (NCATS), 2010)
Several values for one entry are separate records, joined by “and”; a condition that tells them apart may be missing. Identical values can stand only once. The campaign covered roughly 300,000 compounds. About 37,000 (12%) were called active. No stated cut-off is given here; in the data, active means max response mostly above about 13% (no sharp cut-off); inactive means mostly below about 14%. The full list was thinned out, with actives kept by preference.

Experiment: Cycloheximide Counterscreen for Small Molecule Inhibitors of Shiga Toxin; further: read at 38.3 µM for the half of the compounds with a filed dose; 0% is about no effect
Details: cell reporter, cycloheximide protein synthesis inhibition counterscreen; hits give high values
For `Cc1cc(/C=C2/NC(=O)NC2=O)c(C)n1-c1cccnc1`, the max response was 7.98% (inactive).
For `Clc1nc(NC2CCCC2)nc(N2CCOCC2)n1`, the max response was -1.13% (inactive).
In the case of `COc1ccccc1NC(=O)N1CCCC1C(=O)NCc1cccs1` (stereo unspecified), the max response is reported as 4.62% (inactive).
With `CC(C)N1CCC(N2CCN(Cc3cccnc3)CC2CCO)CC1` (stereo unspecified) the max response was -0.86% (inactive).
For `Cc1ccc(C(CNC(=O)Nc2cccc(C)c2)N2CCN(C)CC2)cc1` (stereo unspecified), the max response was -4.7% (inactive).
For `Cn1cnc([N+](=O)[O-])c1Sc1ccccc1`, the max response was -3.34% (inactive).
With `O=C(N/N=C\c1cccnc1)c1cc(-c2ccccc2)nc2c(Cl)cccc12` the max response was -2.05% (inactive).
In the case of `O=C(NNC(=S)NC1CC2CCC1C2)c1ccc(Cl)cc1` (stereo unspecified), the max response is reported as 11.9% (active).
With `Clc1ccc(-c2nnc(SCc3nc4ccccc4s3)o2)cc1` the max response was 31.5% (active).
For `O=C(NC(=S)Nc1cc(C(F)(F)F)ccc1N1CCOCC1)c1ccc(-c2cccc(Cl)c2)o1`, the max response was 12.2% (inactive).
For `COC(=O)c1cc(S(=O)(=O)N2CCC(C(N)=O)CC2)oc1C`, the max response was -3.53% (inactive).
For `Cc1ccc(S(=O)(=O)Nc2nc(N)n(-c3ccccc3)n2)cc1`, the max response was -2.82% (inactive).
In the case of `CCN(CC)CCC(c1ccc2c(c1)OCO2)c1c(OC)cc(OC)c2c(-c3ccccc3)cc(=O)oc12` (stereo unspecified), the max response is reported as -5.1% (inactive) and -16.4% (inactive).
In the case of `CC1CCC(NC(=O)C2c3ccccc3C(=O)N2Cc2ccc3c(c2)OCO3)CC1` (stereo unspecified), the max response is reported as -1.18% (inactive).
In the case of `Cc1cc(C)cc(OCC(=O)NNC(=O)c2cc3ccccc3oc2=O)c1`, the max response is reported as 24.7% (active).
With `CCOC(=O)c1c(NC(=O)CNC2CCCc3ccccc32)sc(C(N)=O)c1C` (stereo unspecified) the max response was 9.96% (inactive).
In the case of `Cc1ccc(S(=O)(=O)Nc2nc(C)cc(N/N=C/c3ccc(O)cc3)n2)cc1`, the max response is reported as -2.44% (inactive).
With `O=C(NNC(=O)c1cc2c(s1)CCCC2)c1ccccc1` the max response was 60.8% (active).
For `O=C(Nc1ccncc1)c1ccccc1[N+](=O)[O-]`, the max response was -7.9% (inactive).
For `CCOC(=O)C(CC)/C(C)=N\NC(=O)c1cccc(C)c1` (stereo unspecified), the max response was 27.9% (active).
For `O=c1[nH]c(N2CCOCC2)nc2ccccc12`, the max response was -4.42% (inactive).
For `COc1cccc(NC(=O)[C@H](Cc2c[nH]c3ccccc23)NC(=O)[C@@H]2Cc3ccccc3CN2)c1`, the max response was 8.96% (inactive).
For `CCOCCCNC(=O)c1cn(CC(C)C)c(=O)c2c1c1ccccc1n2C`, the max response was 1.59% (inactive).
For `CC(NC(=O)Cn1cc(C(F)(F)F)cc(Cl)c1=O)c1ccccc1` (stereo unspecified), the max response was 11.8% (inactive).
For `O=C(NCCOCc1ccc(Cl)cc1)c1ncn[nH]1`, the max response was -5.7% (inactive).
In the case of `CC(C)[C@@H](NC(=O)OC(C)(C)C)C(=O)NCC1CCC(C(=O)N[C@@H](Cc2ccccc2)C(=O)O)CC1` (stereo partly specified), the max response is reported as -1.77% (inactive).
For `Cc1cccc(NC(=O)Nc2nnc(-c3ccccc3)o2)c1`, the max response was 2.04% (inactive).
For `CC(C)Sc1nnc([C@H](Cc2ccccc2)NC(=O)OC(C)(C)C)o1`, the max response was -2% (inactive).
With `Cc1ccc(NC(=O)/C(=C\c2ccccc2)NC(=O)c2ccco2)cc1` the max response was 0.86% (inactive).
With `Cc1onc(-c2ccc(Cl)cc2)c1-c1ccnn1S(=O)(=O)c1ccc(Cl)cc1` the max response was 9.73% (inactive).
With `CCOC(=O)C1C(c2ccc(OC)c(OC)c2)c2c([nH][nH]c2=O)CC1(C)O` (stereo unspecified) the max response was -1.55% (inactive).
In the case of `Cc1nc(-c2ccc(Cl)cc2)sc1C(=O)NN`, the max response is reported as 0.842% (inactive).
With `Cc1cc(/C=N/n2cnnc2)c(C)n1-c1cccc(C(=O)O)c1` the max response was 4.01% (inactive).
With `Cc1ccc(N2CCN(c3ccc(C)cc3)C2c2ccccn2)cc1` the max response was 21.8% (active).
With `O=C(Cn1c(NCCO)nc2ccccc21)c1ccc(Cl)cc1Cl` the max response was -1.01% (inactive).
In the case of `Cc1cc(Cl)c2oc(C(=O)N(C)C(C)c3ccccn3)c(C)c2c1` (stereo unspecified), the max response is reported as 28.7% (active).
For `O=C(Nc1ccc(N2CCOCC2)nc1)c1c(F)cccc1F`, the max response was 47.6% (active).
With `CC(C)(C)C1CCc2c(sc3nc(SCC(N)=O)nc(N)c23)C1` (stereo unspecified) the max response was 28.1% (active).
In the case of `O=S(=O)(NC1CC1)c1ccc(F)c(F)c1`, the max response is reported as -2.05% (inactive).
For `COc1cccc(C(=O)CC(=O)C(=O)Nc2ccc([N+](=O)[O-])cc2C)c1`, the max response was -0.608% (inactive).
With `CN1CCN(c2ccccc2NC(=O)COc2ccc(C3CCCCC3)cc2)CC1` the max response was -1.31% (inactive).
With `O=C(C1=C(O)C(=O)N(CCOCCO)C1c1ccccn1)c1cccs1` (stereo unspecified) the max response was 15.5% (active).
With `COC(=O)c1ccc(C23CC4(C2)[C@H](CN(Cc2cccnc2)[C@@H]4c2ccccc2)C3c2ccc(Cl)nc2)cc1` (stereo partly specified) the max response was -2.32% (inactive).
With `[O-][n+]1onc2c1CCc1[nH]c(-c3ccccc3)nc1-2` the max response was -2.38% (inactive).
In the case of `Cc1ccc(-c2csc(-c3c[nH]c4ccccc34)n2)cc1`, the max response is reported as 52.5% (active).
With `CC(C)N(Cc1nc(-c2ccc3c(c2)OCO3)no1)CC1CCC(=O)N1` (stereo unspecified) the max response was 1.08% (inactive).
In the case of `O=C(COC(=O)/C=C/c1ccc2c(c1)OCO2)NC1CCS(=O)(=O)C1` (stereo unspecified), the max response is reported as 2.81% (inactive).
With `CCOC(=O)c1ccc(NC(=O)Cn2nnc(-c3ccc(C)cc3)n2)cc1` the max response was -3.53% (inactive).
For `COc1ccc(NC(=O)c2sc(N3CCOCC3)nc2-c2ccccc2)c(OC)c1`, the max response was -2.89% (inactive).
With `Cc1ccc(NC(=O)Nc2cccnc2)cc1` the max response was 24.6% (active).
In the case of `Cc1ccc2nc(Nc3ccccc3O)nc(-c3ccccc3)c2c1`, the max response is reported as 0.615% (inactive).
In the case of `CCN(CC)C(=O)CCC(=O)Nc1ccc(C(=O)OC)cc1`, the max response is reported as 0.562% (inactive).
With `Cc1ccc([N+](=O)[O-])c(OCCCNCC(C)O)c1` (stereo unspecified) the max response was 17.1% (inactive).
In the case of `Cc1ccc(S(=O)(=O)N2CCC(C)CC2)cc1C(=O)NCc1ccccn1`, the max response is reported as 5.45% (inactive).
With `COc1cccc(-c2nc3cc(C)ccc3o2)c1` the max response was 47.1% (active).
For `O=C(Nc1ccccc1F)c1cc(S(=O)(=O)N2CCCCC2)cs1`, the max response was 13.9% (active).
With `CCN(CC)S(=O)(=O)c1cc(C(=O)Nc2ccccn2)ccc1C` the max response was 45.1% (active).
With `Cc1ccc(CN2CCNC(=O)C2CC(=O)NCc2csc(C(C)C)n2)cc1` (stereo unspecified) the max response was -3.12% (inactive).
With `Cn1cc(C(=O)c2ccc(Cl)cc2Cl)cc1C(=O)NN` the max response was -5.78% (inactive).
For `CC(C)CNC(=O)c1cc(-c2ccc(Br)cc2)on1`, the max response was 36% (active).
With `CC[C@]1(O)CC2CN(CCc3c([nH]c4ccccc34)[C@@](C(=O)OC)(c3cc4c(cc3OC)N(C=O)[C@H]3[C@@](O)(C(=O)OC)[C@H](OC(C)=O)[C@]5(CC)C=CCN6CC[C@]43[C@@H]65)C2)C1` (stereo partly specified) the max response was -6.26% (inactive).
With `O=c1[nH]c(=S)n(C2CC2)c(O)c1/C=N/N1CCOCC1` the max response was -4.88% (inactive).
With `COc1ccc(OC)c2[nH]c(=O)c(CCNC(=O)C(=O)c3c[nH]c4ccccc34)cc12` the max response was -1.63% (inactive).
With `O=C(N/N=C/c1ccc(O)c(O)c1)C1c2ccccc2Oc2ccccc21` the max response was -0.597% (inactive).
For `COc1ccc(NC(=O)N2CCCC(C(=O)Nc3ccccc3OC)C2)cc1` (stereo unspecified), the max response was -2.82% (inactive).
For `Cc1cc(=O)oc2c3c(cc(OCC(=O)NCCC(=O)N[C@@H](C)C(=O)O)c12)OC(C)(C)CC3`, the max response was -1.18% (inactive).
For `CC(C)CN(CC(C)C)CC(O)CN(c1ccccc1)S(=O)(=O)c1ccccc1[N+](=O)[O-]` (stereo unspecified), the max response was 3.27% (inactive).
In the case of `CC(C)(C)c1ccc(C(=O)NCCn2c(N)c(C#N)c3nc4ccccc4nc32)cc1`, the max response is reported as -4.74% (inactive).
In the case of `Cc1cccc2nc(CSc3nc4[nH]ncc4c(=O)n3-c3cccc(Cl)c3)cc(=O)n12`, the max response is reported as 1.41% (inactive).
With `Cc1cccc(N2CCC(NCc3c(C(=O)N4CCCCC4)nc4c(C)cccn34)CC2)c1` the max response was -4.59% (inactive).
For `COc1ccc(-c2nc3ccccc3c(=O)n2CCc2ccc(O)cc2)cc1`, the max response was 17.7% (inactive).
With `CCOC(=O)c1sc(NC(=O)c2sc(C)nc2C)nc1C` the max response was 10.2% (inactive).
With `O=C(CCc1ccccc1)Nc1ccnn1C1CCN(Cc2ccc(OCCO)cc2)CC1` the max response was -1.22% (inactive).
For `O=C1c2ccccc2NC(c2ccc(-c3cccc(Cl)c3)o2)N1O` (stereo unspecified), the max response was 38.7% (active).
For `COc1cc(CN2CCC(C(N)=O)CC2)ccc1OCc1ccccc1`, the max response was 34.9% (active).
For `Cc1ccc(/C=N/NC(=O)C2=NNC(c3ccccc3)(c3ccccc3)C2)c(O)c1`, the max response was 9.49% (inactive).
With `COc1ccc(S(=O)(=O)N2CCOC2CNC(=O)C(=O)NCc2ccc(F)cc2)cc1` (stereo unspecified) the max response was -1.46% (inactive).
With `COC(=O)c1cc(S(=O)(=O)N2CCN(c3cc(C)ccc3C)CC2)c[nH]1` the max response was 1.68% (inactive).
For `COc1ccc(C(C(=O)NCC2CCCO2)N(C(=O)Cn2nnc3ccccc32)c2ccc(NC(C)=O)cc2)cc1OC` (stereo unspecified), the max response was -1.07% (inactive).
In the case of `Cc1cccc(C(=O)Nc2ccccc2C(=O)NCc2cccnc2)c1`, the max response is reported as -1.87% (inactive).
With `Cc1cccc(NC(=O)c2ccccc2NC(=O)C(C)(C)C)n1` the max response was -4.22% (inactive).
With `COc1cc(NC(=O)c2ccccc2NS(=O)(=O)c2ccc(Cl)s2)cc(OC)c1` the max response was 7.35% (inactive).
For `CC(=O)NC1=NN(C(C)=O)C(C)(c2ccc(Cl)s2)S1` (stereo unspecified), the max response was -1.1% (inactive).
With `Cc1nnnn1/C(=C\c1ccccc1)C(=O)OCC(=O)N1CC2(C)CC1CC(C)(C)C2` (stereo unspecified) the max response was -5.53% (inactive).
In the case of `CCc1nnc(NC(=O)Cc2cccs2)s1`, the max response is reported as 1.7% (inactive).
With `Cn1c(=O)c2c(nc(OCc3cccnc3)n2Cc2ccccc2)n(C)c1=O` the max response was 14.9% (active).
For `COc1ccc(OCC(=O)NCCS(=O)(=O)N2CCN(c3ccc(F)cc3)CC2)cc1`, the max response was 13.1% (inactive).
With `COc1ccc(C(=O)NCCNc2ccc([N+](=O)[O-])cn2)cc1` the max response was 4.73% (inactive).
With `C=CCn1c(=NC(=O)c2cccs2)sc2cc(NC(C)=O)ccc21` the max response was 16.5% (active).
For `CCc1ccc(N(C(=O)c2csnn2)C(C(=O)NC2CCCCC2)c2cccnc2)cc1` (stereo unspecified), the max response was 6.38% (inactive).
In the case of `O=C(NCCN1CCN(C(=O)c2cccc([N+](=O)[O-])c2)CC1)C(=O)NCc1ccc(Cl)cc1`, the max response is reported as 1.34% (inactive).
In the case of `CC(=O)Oc1ccc2c(c1)C(=O)c1ccccc1C2=O`, the max response is reported as 8.81% (inactive).
With `Cc1ccc(S(=O)(=O)N2CCN(C)CC2)cc1` the max response was 1.47% (inactive).
With `COC(=O)C1=C(O)/C(=C/c2ccc(OCC(=O)Nc3ccccc3)cc2)N=C1C` the max response was -5.16% (inactive).
For `COc1cc(CCC(=O)Nc2ccncc2Cl)cc(OC)c1OC`, the max response was -2.42% (inactive).
In the case of `CC(=O)Nc1cccc(OCC(=O)/C=C2\N(C)c3ccccc3C2(C)C)c1`, the max response is reported as 17% (inactive).
